High-throughput results deposited in PubChem BioAssay by National Center for Advancing Translational Sciences (NCATS).
The list is not random: actives were taken first. Their share in the collection is about 12%.
G9a inh: inhibitors of human histone lysine methyltransferase G9a | Q96KQ7 | G9a H3K9 monomethylation, AlphaScreen, 2 h | Potency, µM (highest dose often 102 µM), actives largely listed as inhibitors | actives 8.8% (n = 350,000) | AID 504332; further: nearly all actives have a fitted effect of over 75% in size
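Signal arises when biotinylated H3K9 peptide, once monomethylated, bridges streptavidin donor and antibody-captured acceptor beads. Enzyme at 20 nM was preincubated 15 min with test compounds; peptide 500 nM and SAM 20 uM then reacted for 2 h.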
BAZ2B inh: blocks human BAZ2B | Potency, µM (series often up to 114 µM), actives largely listed as inhibitors | AID 504333 | AlphaScreen BAZ2B-H3K14Ac peptide displacement | Q9UIF8 | actives 4.4% (n = 360,000); further: nearly all actives have a fitted effect of over 60% in size
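AlphaScreen luminescence quantifies BAZ2B engagement of H3K14Ac peptide; the protein and biotinylated peptide are both at 50 nM final, buffer PBS pH 7.4 with 0.01% Tween-20, all steps at room temperature.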
PLK1 PBD inh: PLK1 (human) polo-box domain binding inhibition; Plk1 PBD binding of FITC phosphopeptide, fluorescence polarization; AID 720504; actives 2.8% (n = 360,000); P53350; Potency, µM, actives largely listed as inhibitors; further: series mostly up to about 57 µM; nearly all actives have a fitted effect of over 65% in size
Target sequence (P53350 whole entry, looked up, the tested form may be a part): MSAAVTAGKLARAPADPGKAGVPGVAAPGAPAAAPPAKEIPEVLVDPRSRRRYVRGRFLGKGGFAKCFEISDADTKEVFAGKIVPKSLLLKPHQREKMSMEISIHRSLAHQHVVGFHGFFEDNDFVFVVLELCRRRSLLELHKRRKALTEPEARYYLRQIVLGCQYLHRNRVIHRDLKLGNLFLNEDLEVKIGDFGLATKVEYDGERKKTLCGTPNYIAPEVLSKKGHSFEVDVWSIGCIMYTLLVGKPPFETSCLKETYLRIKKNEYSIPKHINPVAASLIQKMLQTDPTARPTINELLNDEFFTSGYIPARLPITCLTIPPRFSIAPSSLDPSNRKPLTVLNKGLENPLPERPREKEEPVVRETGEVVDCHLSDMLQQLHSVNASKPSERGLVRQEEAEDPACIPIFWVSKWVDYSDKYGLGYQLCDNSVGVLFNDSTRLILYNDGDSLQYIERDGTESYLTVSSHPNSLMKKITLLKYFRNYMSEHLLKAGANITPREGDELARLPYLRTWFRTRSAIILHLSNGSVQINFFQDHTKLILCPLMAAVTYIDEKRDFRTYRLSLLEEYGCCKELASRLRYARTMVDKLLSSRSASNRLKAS
PI5P4Ka inh: inhibitors of human PI5P4K alpha; PI5P4Kalpha enzyme, ADP-Glo luminescence, 60 min; hits give low values; max response, %; actives 1.2% (n = 330,000); active means max response of -50% or lower; inconclusive means between -30% and -50%; inactive means -30% or higher; further: value at the top dose of about 77 µM
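Human PI5P4Kalpha with substrate in 0.038 M HEPES pH 7.4, 0.28 mM EGTA, 0.1% CHAPS, 5% DMSO; reaction started with 5 microM ATP (final), 60 min at room temperature. ADP formed read by ADP-Glo luminescence.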
JMJD2A Tudor: JMJD2A Tudor domain (human) inhibition | O75164 | AlphaScreen JMJD2A-Tudor / H3K4me3 peptide binding | Potency, µM (titrated, usually from 114 µM), hits mostly inhibitors | actives 4.4% (n = 390,000); further: nearly all actives have a fitted effect of over 50% in size
HP1b binding inh: blocks HP1-beta chromodomain binding to methylated histone tails | P83916 | AlphaScreen HP1-beta / biotin-H3K9me3 peptide binding | Potency, µM (top dose mostly 114 µM), usual class: inhibitors | actives 0.56% (n = 390,000); further: nearly all actives have a fitted effect of over 70% in size
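AlphaScreen: HP1-beta (50 nM) preformed 30 min with biotin-H3(1-18)K9me3 peptide (50 nM) in PBS pH 7.4, 0.01% Tween-20. Compound added for 30 min at RT, then streptavidin donor/nickel chelate acceptor beads (10 ug/mL) for 30 min.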
ADP-Glo counter: counter-screen for PI5P4K inhibitors: ADP-Glo detection interference, no enzyme | shares compounds with PI5P4Ka inh | ADP-Glo detection counter-screen, luciferase luminescence, no enzyme | Potency, µM (series often up to 76.9 µM), most hits filed as inhibitors | 1,100 tested, under 10 active | AID 743285
A number is an active result; ! = repeats disagree; [ ] = remark or other dose. Unless noted, the call rests on the fitted dose curve; in most records, active means well fitted curve in the direction sought with a large enough effect; inconclusive means small, poorly fitted or top-dose-only effect, or another doubt; inactive means no such curve, though single readings can be large; an effect the other way counts as inactive or inconclusive.

Results for c1ccc(-c2cc3nc(NCc4cccs4)nc(NCc4ccc5occc5c4)c3s2)cc1 ?
PLK1 PBD inh: inactive; ADP-Glo counter: inactive

What do the screens show for `C[C@H]1CN=C(Nc2ccccc2)N1CCCC1CCCCC1`?
G9a inh: inactive; BAZ2B inh: inactive; PLK1 PBD inh: inconclusive; PI5P4Ka inh: inactive; JMJD2A Tudor: inactive; HP1b binding inh: inactive; ADP-Glo counter: inactive

Results for CCOC(=O)C1=C(CC)Nc2ccccc2N=C1NC(=O)c1ccc(S(=O)(=O)N(C)C)cc1 ?
G9a inh: inactive; BAZ2B inh: inactive; PLK1 PBD inh: 2.7µM; PI5P4Ka inh: -51; JMJD2A Tudor: inconclusive; HP1b binding inh: inconclusive; ADP-Glo counter: inactive

How did N=c1n(-c2ccccc2)c(O)cc(=O)n1-c1ccccc1 do in these assays?
G9a inh: inactive[0.0925 µM]; BAZ2B inh: inactive; PLK1 PBD inh: inactive; PI5P4Ka inh: inactive; JMJD2A Tudor: inactive; HP1b binding inh: inactive

Results for COC(=O)CSc1nc(C)cc(C)n1 ?
G9a inh: inactive; BAZ2B inh: inactive; PLK1 PBD inh: 7.5µM; PI5P4Ka inh: -67; JMJD2A Tudor: 14µM; HP1b binding inh: inactive; ADP-Glo counter: inactive

What do the screens show for `COC(=O)CCN1CCC2CC1c1cc(-c3cccc(C)c3)ccc12` (configuration not stated)?
PLK1 PBD inh: inactive; PI5P4Ka inh: inactive; JMJD2A Tudor: inactive; HP1b binding inh: inactive

How did COc1ccc(OCC(=O)NCc2nc(-c3ccccc3)no2)cc1 do in these assays?
PLK1 PBD inh: 30µM; PI5P4Ka inh: -58; JMJD2A Tudor: inactive; HP1b binding inh: inactive; ADP-Glo counter: inactive

What do the screens show for `CC(=O)c1cccc(NC(=O)c2cc(-c3ccco3)nc3ccccc23)c1`?
G9a inh: 50µM; BAZ2B inh: inactive; PLK1 PBD inh: inactive; PI5P4Ka inh: -51; JMJD2A Tudor: inactive; HP1b binding inh: inactive; ADP-Glo counter: inactive

What do the screens show for `O=C(/C=C/c1ccc(O)cc1)c1ccc(O)cc1O`?
G9a inh: inactive; BAZ2B inh: inactive; PLK1 PBD inh: inactive; PI5P4Ka inh: inactive; JMJD2A Tudor: inactive; HP1b binding inh: inactive

How did CCc1cc(=O)oc2cc(C)c(CN3CCCCC3)c(O)c12 do in these assays?
G9a inh: inactive; BAZ2B inh: 20µM; PLK1 PBD inh: inactive; PI5P4Ka inh: -64; JMJD2A Tudor: 56µM; HP1b binding inh: inactive; ADP-Glo counter: inactive

How did Cc1cccc(C)c1OCc1nnc(NC(=O)CSc2ccc(Cl)cc2)s1 do in these assays?
G9a inh: inactive; BAZ2B inh: inactive; PLK1 PBD inh: inactive; PI5P4Ka inh: inactive; JMJD2A Tudor: inactive; HP1b binding inh: inactive

What do the screens show for `CCCn1c(=O)c2[nH]c(-c3ccc(S(=O)(=O)O)cc3)nc2n(CCC)c1=O`?
G9a inh: 21µM!; BAZ2B inh: inactive; PLK1 PBD inh: inactive; PI5P4Ka inh: -82; JMJD2A Tudor: inactive; HP1b binding inh: inactive; ADP-Glo counter: inactive

Results for CC(C)(C)n1nnnc1SCC(=O)Nc1nn(-c2ccccc2)nc1C(N)=O ?
G9a inh: inactive; BAZ2B inh: inactive; PLK1 PBD inh: inactive; PI5P4Ka inh: -58; JMJD2A Tudor: inactive; HP1b binding inh: inactive; ADP-Glo counter: inactive

Results for CN1CCN(S(=O)(=O)c2ccc(N3CCc4ccccc4C3)nc2)CC1 ?
G9a inh: inactive; BAZ2B inh: inactive; PLK1 PBD inh: 7.5µM; PI5P4Ka inh: -69; JMJD2A Tudor: 8.9µM; HP1b binding inh: inactive; ADP-Glo counter: inactive

How did CCS(=O)(=O)c1nc(S(=O)(=O)c2ccc(Cl)cc2)c(NCc2ccccc2Cl)s1 do in these assays?
G9a inh: inactive; BAZ2B inh: inactive; JMJD2A Tudor: inactive; HP1b binding inh: inactive

Results for CCCc1noc(-c2ccc(NCc3ccc(C)cc3)c([N+](=O)[O-])c2)n1 ?
G9a inh: inactive; BAZ2B inh: inactive; JMJD2A Tudor: inactive; HP1b binding inh: inactive

How did O=C(N/N=C/c1ccccc1C(=O)O)c1cccc(S(=O)(=O)N2CCCCC2)c1 do in these assays?
G9a inh: inactive[12.7 µM]; BAZ2B inh: inactive; PLK1 PBD inh: inactive; PI5P4Ka inh: inactive; JMJD2A Tudor: inactive; HP1b binding inh: inactive

What do the screens show for `CC(C)N(CCC(=O)c1ccc2ccccc2c1)Cc1ccccc1`?
G9a inh: 1.7µM; BAZ2B inh: inactive; PLK1 PBD inh: 3.4µM; PI5P4Ka inh: -89; JMJD2A Tudor: 50µM; HP1b binding inh: inactive; ADP-Glo counter: inactive

Results for CNC(=S)N(Cc1cccs1)Cc1cc2ccc(OC)cc2[nH]c1=O ?
G9a inh: inactive; BAZ2B inh: inactive; PLK1 PBD inh: inactive; PI5P4Ka inh: -60; JMJD2A Tudor: inactive; HP1b binding inh: inactive; ADP-Glo counter: inactive

How did COc1ccc(C2C(=O)N(C3CCCCC3)CC(=O)N2C2CCCC2)cc1 (configuration not stated) do in these assays?
G9a inh: inactive; BAZ2B inh: inactive; PLK1 PBD inh: inactive; JMJD2A Tudor: inactive; HP1b binding inh: inactive

How did CCCN1CNc2c(c(=O)[nH]c(=S)n2CCc2cccc(Cl)c2Cl)C1 do in these assays?
JMJD2A Tudor: inactive; HP1b binding inh: inactive

How did COCCCNC(=O)CSc1nc2ccccc2c(=O)n1CCCN1CCCCC1 do in these assays?
G9a inh: inactive; BAZ2B inh: inactive; PLK1 PBD inh: inactive; PI5P4Ka inh: inactive; JMJD2A Tudor: inactive; HP1b binding inh: inactive

Results for O=C(Cn1c(=O)oc2cc(S(=O)(=O)N3CCCCCC3)ccc21)Nc1ccc(F)cc1F ?
G9a inh: inactive; BAZ2B inh: inactive; JMJD2A Tudor: inactive; HP1b binding inh: inactive

How did CCCNC(=O)C1(C)CCCN(C(=O)c2cc(C)nn2C(C)(C)C)C1 (configuration not stated) do in these assays?
PLK1 PBD inh: inactive; PI5P4Ka inh: -71; ADP-Glo counter: inactive

Results for COc1ccccc1CN(Cc1c(Cl)cccc1Cl)S(=O)(=O)c1ccc(Br)cc1 ?
G9a inh: inactive; BAZ2B inh: inactive; JMJD2A Tudor: inactive; HP1b binding inh: inactive

Results for O=C(O)c1ccc(Cl)c(S(=O)(=O)Nc2ccc3[nH]c(=O)[nH]c3c2)c1 ?
G9a inh: inconclusive; BAZ2B inh: inconclusive; PLK1 PBD inh: inactive; PI5P4Ka inh: -65; JMJD2A Tudor: inactive; HP1b binding inh: inactive; ADP-Glo counter: inactive

Results for CC1=C(C(=O)OC2CCCC2)C(c2c(F)cccc2Cl)CC(=O)N1 (configuration not stated) ?
G9a inh: inactive; BAZ2B inh: inactive; JMJD2A Tudor: inactive; HP1b binding inh: inactive

What do the screens show for `Cc1oc2ncn(C)c(=O)c2c1C(=O)N(C)c1ccccc1F`?
G9a inh: inactive; BAZ2B inh: inactive; JMJD2A Tudor: inactive; HP1b binding inh: inactive
